Screens deposited in PubChem by National Center for Advancing Translational Sciences (NCATS).
Hits are enriched below; roughly 19% of the tested compounds scored in any of these assays.
KB-V1 cytotox – kills drug-selected multidrug resistant KB-V1 cells. hit rate 3.4% among 400,000. AID 1347076. KB-V1 MDR cells viability, CellTiter-Glo, 72 h. Potency, µM (top dose mostly 46.1 µM), most hits filed as cytotoxic; also: nearly all actives have a fitted effect of over 60% in size
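Cells of the MDR subline KB-V1 are plated, dosed with compound at multiple concentrations, and incubated 72 h at 37 degrees C; CellTiter-Glo is then added and luminescence read after 10 min.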
DT40 TDP1 CPT – DT40-hTDP1 cell growth loss with CPT. chicken DT40 Tdp1-/-;hTDP1 cells + 20 nM CPT, ATP luminescence, 48 h. Potency, µM (highest dose often 46.2 µM), inactives show at the highest dose activity change, negative = growth inhibition, most hits filed as inhibitors. hit rate 12% among 420,000. AID 686979; also: nearly all actives have a fitted effect of over 55% in size
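Chicken DT40 Tdp1-/- cells stably complemented with human TDP1 were seeded at 400 cells/well in medium containing 20 nM camptothecin, exposed to pin-transferred compounds, and grown at 37 °C for at least 48 hr. Viability was read as ATP luminescence.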
KB-3-1 tox – kills parental KB-3-1 adenocarcinoma cells | KB-3-1 viability, CellTiter-Glo ATP luminescence, 72 h | Potency, µM (highest dose often 46.1 µM), hits mostly cytotoxic | hit rate 1.4% among 400,000; also: nearly all actives have a fitted effect of over 60% in size
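Luminescent ATP read-out (CellTiter-Glo) measures survival of drug-naive KB-3-1 cells after 72 h compound exposure at 37 °C. Titration series was screened from lowest to highest concentration, with DMSO vehicle plates as background controls.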
HT1080 IDH1KD tx – toxicity to HT-1080 IDH1 knockdown cells (counter line); HT-1080 IDH1 knockdown viability, ATP luminescence, 48 h; Potency, µM (titrated, usually from 46.1 µM), inactives show top-dose activity, negative = toxicity, actives largely listed as cytotoxic; hit rate 2% among 360,000;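 also: 0% = DMSO wells and -100% = cell-free medium wells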
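CellTiter-Glo luminescence after 48 h compound exposure at 37 degrees C of IDH1-knockdown HT-1080 cells in 5% FBS RPMI. %Activity scaled between DMSO wells and cell-free media wells, with curves fitted and assigned curve classes.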
DT40 TDP1 no CPT – qHTS for Inhibitors of human tyrosyl-DNA phosphodiesterase 1 (TDP1): qHTS in cells in absence of CPT; Potency, µM (series often up to 46.2 µM), for the others: at the top dose activity change, negative = growth inhibition, usual class: inhibitors; AID 686978, 2013; DT40 Tdp1-/- hTDP1 cells, no CPT, ATP luminescence, 48 h; hit rate 15% among 420,000; also: nearly all actives have a fitted effect of over 55% in size
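Readout: luminescence from CellTiter-Glo after 30 min in the dark at RT. Cells: DT40 Tdp1-/- with stable hTDP1, 400/well. Exposure: compounds alone, ≥48 hr, 37 °C.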
HT1080NT lethal – kills 2HG-producing HT-1080-NT fibrosarcoma cells | HT-1080-NT fibrosarcoma viability, CellTiter-Glo ATP luminescence, 48 h | hit rate 1.6% among 360,000 | Potency, µM (highest dose often 46.1 µM), inactives show at the top dose activity, negative = less viability, usual class: cytotoxic;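 also: NT is the 2HG producing partner of a matched IDH1 knockdown line; 0% = DMSO-treated cells and -100% = media-only wells without cells; nearly all actives have a fitted effect of over 55% in size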
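Luminescent CellTiter-Glo readout after 48 hours of compound exposure at 37 degrees C defined viability of HT-1080-NT cells. Activity was normalized to DMSO wells and cell-free media wells; concentration-response curves were fitted and assigned curve classes.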
The depositor's hits bear a star; i = inactive; ? = inconclusive; · = no result given; ! = a repeat was not active; [ ] = remark or other dose. Calls follow the shape of the dose curve; as a rule, active = well fitted curve in the direction sought with a large enough effect; inconclusive = small, poorly fitted or top-dose-only effect, or another doubt; inactive = no such curve, though single readings can be large; an effect the other way counts as inactive or inconclusive. Unless noted, % is scaled to controls: 0 for no effect and ±100 for the full control effect; potency is read from the fitted curve at half-maximal effect.

SMILES	KB-V1 cytotox	DT40 TDP1 CPT	KB-3-1 tox	HT1080 IDH1KD tx	DT40 TDP1 no CPT	HT1080NT lethal
CN1CCN(C(=O)c2cc3nc(-c4ccccc4)cc(-c4ccccc4)n3n2)CC1	i	-27.8%	i	?	?	14.6µM*
O=C(NC(=S)N1CCc2ccccc21)c1ccc(Br)o1	?	2.91µM*	?	-23.0%	5.17µM*	-3.6%
CC(=O)Nc1cccc(Oc2ncnc3scc(-c4ccc(C(C)C)cc4)c23)c1	20.6µM*	1.3µM*	?	?	1.16µM*	?
CCC(=O)NC(C)c1nc2ccccc2n1C (stereo not drawn)	i	3.5%	i	16.3%	-7.1%	15.1%
COc1cc(/C=C/c2cccc[n+]2C)ccc1OCC(=O)Nc1cccc(Cl)c1	?	-17.9%	?	-7.3%	18.4µM*	-1.7%
Cn1nccc1-c1ccc(C(=O)NCc2ccco2)c2occc12	?	?	i	26.2%	?	1.8%
CC(C)Oc1ccc(CN2CCC2(C)C(=O)Nc2cccc(Oc3ccccc3)c2)cc1 (stereo not drawn)	i	?	?	-19.7%	?	15.6%
COc1ccc(C(=O)c2oc3ccccc3c2NC(=O)c2cc(=O)c3ccc(C)cc3o2)cc1Cl	i	-0.3%	i	·	-3.5%	·
COc1ccc(OC)c(-c2nnc3n2N=C(c2ccc(OC)c(OCC4CC4)c2)CS3)c1	4.61µM*	·	0.92µM*	·	·	·
CCc1ccccc1NC(=O)CSc1nc2cc(C(=O)NCC3CCCO3)ccc2c(=O)n1CC1CCCO1 (stereo not drawn)	i	?	i	0.2%	?	-1.2%
COC(=O)CC1C(=O)NCCN1C(=O)CN1Cc2ccccc2OC(c2ccccc2)C1 (stereo not drawn)	·	-5.0%	·	·	-14.3%	·
CC(C)(C)OC(=O)N(CCc1ccccc1)Cc1ccccc1OCc1cccc(NC(=O)C2CC2)c1	i	?	i	-13.0%	?	-12.7%
CCCNC(=O)c1ccccc1NC(=O)c1ccccc1N(C)S(=O)(=O)c1ccccc1	9.2µM*	?	?	-11.4%	?	-2.2%
NC(=O)SCC(=O)Nc1ccc(Cl)cc1	i	20.6µM*	?	?	?	?
O=C(c1cc(-c2cccs2)nn1-c1ccccc1)N1CCN(S(=O)(=O)c2ccccc2)CC1	16.4µM*	?	i	0.1%	18.4µM*	-2.9%
CC(=O)c1ccccc1OCCOCCOCCOc1ccccc1C(C)=O	?	18.4µM*	i	0.1%	?	-3.5%
Cc1ccc(S(=O)(=O)N2CCC(=O)N([C@H](COCc3cccc(C(F)(F)F)c3)C(C)C)CC2)cc1	?	?	i	-26.4%	16.4µM*	-22.7%
Cc1ccc2c(c1)N(C(=O)CCC(=O)NCCCN1CC(C)CC(C)C1)CCO2 (stereo not drawn)	i	?	i	-0.3%	?	0.0%
CCC(C)Sc1cccc(-c2nc3ccc(C)cn3c2NCc2ccccc2)c1 (stereo not drawn)	18.4µM*!	16.4µM*	?	?	20.6µM*	?
COC(=O)[C@@H]1C[C@@H](NC(=O)c2cnsn2)CN1Cc1ccc(Cl)cc1	·	-12.7%[9.04 µM]	·	·	-14.9%	·
CC1CCCCC1NC(=O)CCn1ccc2cc(S(=O)(=O)N3CCCC3)ccc21 (stereo not drawn)	i	?	i	-12.4%	-23.3%	-0.6%
CC(=O)Nc1nnc([N+](=O)[O-])s1	i	18.4µM*	i	-2.3%	18.4µM*	-23.1%
Cc1ccnc(NC(=O)c2ccc(C(=O)c3ccccc3)cc2)c1	20.6µM*	18.4µM*	?	?	20.6µM*	-29.2%
COc1ccc2[nH]cc(CCNc3cc(-c4ccccc4C)ncn3)c2c1	·	9.2µM*	·	·	16.4µM*	·
CS(=O)(=O)Nc1cccc(NC(=O)c2cccc3c(-c4ccc(F)c(F)c4)coc23)c1	?	14.6µM*	?	?	?	?
SMILES	KB-V1 cytotox	DT40 TDP1 CPT	KB-3-1 tox	HT1080 IDH1KD tx	DT40 TDP1 no CPT	HT1080NT lethal
COc1ccccc1N1CCN(C(=O)N2CCOCC2)CC1	i	-12.7%	i	-7.7%	-20.1%	0.9%
CCOc1nc(SCCOc2ccc(C)cc2)nc(N(C)C)n1	i	-24.7%	i	15.7%	?	4.4%
Nc1c2c(nc3sc4c(c13)CCCC4)CCCCCC2	i	?	i	0.5%	13µM*	-7.0%
O=c1cc(-c2ccncc2)oc2ccccc12	?	-29.8%	i	-5.1%	?	-13.0%
Cc1cc(C)n(-c2ccccc2[N+](=O)[O-])n1	i	4.5%	i	-5.0%	?	3.3%
COc1ccc2[nH]cc(CCCN3C(=O)c4ccccc4C3=O)c2c1	23.1µM*	13.2%	i	-20.6%	18.1%	-14.7%
O=C(Nc1ccccc1)C(Cc1ccccc1)c1ccccc1 (stereo not drawn)	?	?	i	0.3%	-23.4%	2.6%
COc1cc(C(=O)NCC(c2ccco2)N2CCCC2)ccc1OCc1c(C)noc1C (stereo not drawn)	10.3µM*	-26.0%	?	11.1%	-26.2%	17.6%
O=C(c1cnc(N2CCOCC2)c2ccccc12)N1CCN(c2ccc(F)cc2)CC1	?	14.6µM*	i	·	?	·
COc1ccc(F)cc1-c1cc(C(=O)Nc2ccc(C)c(NS(C)(=O)=O)c2)[nH]n1	i	18.4µM*	i	?	16.4µM*	?
c1cc2[nH]snc2c2nc(C3CC3)nc12	?	18.4µM*	?	?	13µM*	-26.8%
